Among all 5,500 compounds or so, about 2,000 (36%) were called active. Inconclusive results (about 18%) are left out. Some of the results follow. Values without a mark were called inactive. Rule as the data show it: active = normalized growth mostly below about 0.91 (no sharp cut-off); inconclusive = no clear call, values can overlap the other calls; inactive = mostly above about 0.92.
Experiment: chemical genetic growth profiling, strain panel (AID 1159580);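 also: tested at 20 µM; growth read once vehicle control cultures reached saturation at 30 °C; 1 = growth at the plate median or of vehicle wells; lower values mean less growth of the strain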
Settings: S. cerevisiae deletion strains, growth OD

COc1ccc(C=CC(=O)c2ccc(O)cc2O)cc1OC
normalized growth (locus YAL021C, strain ccr4, stronger effect = lower value): 0.908 | normalized growth (locus YAL026C, strain drs2, stronger effect = lower value): 0.876 (active) | normalized growth (locus YAL030W, strain snc1, stronger effect = lower value): 0.964 | normalized growth (locus YBL061C, strain skt5, stronger effect = lower value): 0.811 (active) | normalized growth (locus YBR009C, strain hhf1, stronger effect = lower value): 0.867 (active) | normalized growth (locus YBR023C, strain chs3, stronger effect = lower value): 0.797 (active) | normalized growth (locus YBR171W, strain sec66, stronger effect = lower value): 0.965 | normalized growth (locus YBR231C, strain swc5, stronger effect = lower value): 0.86 (active) | normalized growth (locus YBR279W, strain paf1, stronger effect = lower value): 0.879 (active) | normalized growth (locus YCL011C, strain gbp2, stronger effect = lower value): 0.934 | normalized growth (locus YCL016C, strain dcc1, stronger effect = lower value): 0.936 | normalized growth (locus YCL061C, strain MRC1, stronger effect = lower value): 0.976 | normalized growth (locus YCL069W, strain vba3, stronger effect = lower value): 0.975 | normalized growth (locus YCR088W, strain abp1, stronger effect = lower value): 0.982 | normalized growth (locus YDL005C, strain med2, stronger effect = lower value): 0.983 | normalized growth (locus YDL040C, strain nat1, stronger effect = lower value): 0.984 | normalized growth (locus YDR001C, strain nth1, stronger effect = lower value): 0.971 | normalized growth (locus YDR069C, strain doa4, stronger effect = lower value): 0.953 | normalized growth (locus YDR137W, strain rgp1, stronger effect = lower value): 0.59 (active) | normalized growth (locus YDR159W, strain sac3, stronger effect = lower value): 0.893 | normalized growth (locus YDR195W, strain ref2): 1.16 [resistant] (active) | normalized growth (locus YDR297W, strain sur2, stronger effect = lower value): 0.968 | normalized growth (locus YDR334W, strain swr1, stronger effect = lower value): 0.974 | normalized growth (locus YDR335W, strain msn5, stronger effect = lower value): 0.973 | normalized growth (locus YDR392W, strain spt3, stronger effect = lower value): 0.361 (active) | normalized growth (locus YEL003W, strain gim4, stronger effect = lower value): 0.936 | normalized growth (locus YEL037C, strain rad23, stronger effect = lower value): 0.983 | normalized growth (locus YEL061C, strain CIN8 (second series), stronger effect = lower value): 0.977 | normalized growth (locus YER015W, strain faa2, stronger effect = lower value): 0.965 | normalized growth (locus YER016W, strain bim1, stronger effect = lower value): 0.979 | normalized growth (locus YER111C, strain swi4, stronger effect = lower value): 0.994 | normalized growth (locus YER155C, strain BEM2 (second series), stronger effect = lower value): 0.696 (active) | normalized growth (locus YFR010W, strain ubp6, stronger effect = lower value): 0.96 | normalized growth (locus YGL167C, strain pmr1, stronger effect = lower value): 0.961 | normalized growth (locus YGL173C, strain kem1, stronger effect = lower value): 0.972 | normalized growth (locus YGL227W, strain vid30, stronger effect = lower value): 0.987 | normalized growth (locus YGL240W, strain doc1, stronger effect = lower value): 0.893 | normalized growth (locus YGL253W, strain hxk2, stronger effect = lower value): 0.862 (active) | normalized growth (locus YHR013C, strain ard1, stronger effect = lower value): 0.842 (active) | normalized growth (locus YHR027C, strain rpn1, stronger effect = lower value): 0.982 | normalized growth (locus YHR142W, strain chs7, stronger effect = lower value): 0.645 (active) | normalized growth (locus YJL092W, strain hpr5, stronger effect = lower value): 0.972 | normalized growth (locus YJL095W, strain BCK1 (second series), stronger effect = lower value): 0.863 (active) | normalized growth (locus YJL115W, strain asf1, stronger effect = lower value): 0.989 | normalized growth (locus YJL129C, strain trk1, stronger effect = lower value): 0.818 (active) | normalized growth (locus YJL154C, strain vps35, stronger effect = lower value): 0.998 | normalized growth (locus YJL164C, strain tpk1, stronger effect = lower value): 0.859 (active) | normalized growth (locus YJL166W, strain qcr8, stronger effect = lower value): 0.83 (active) | normalized growth (locus YJL187C, strain SWE1, stronger effect = lower value): 0.929 | normalized growth (locus YKL160W, strain elf1, stronger effect = lower value): 0.83 (active) | normalized growth (locus YKR026C, strain gcn3, stronger effect = lower value): 0.976 | normalized growth (locus YKR091W, strain srl3, stronger effect = lower value): 0.989 | normalized growth (locus YLL001W, strain dnm1, stronger effect = lower value): 0.935 | normalized growth (locus YLL026W, stronger effect = lower value): 0.914 (active) | normalized growth (locus YLL041C, strain sdh2, stronger effect = lower value): 0.978 | normalized growth (locus YLR027C, strain aat2, stronger effect = lower value): 0.886 (active) | normalized growth (locus YLR221C, strain rsa3, stronger effect = lower value): 0.855 (active) | normalized growth (locus YLR258W, strain gsy2, stronger effect = lower value): 0.914 (active) | normalized growth (locus YLR262C, strain YPT6 (second series), stronger effect = lower value): 0.65 (active) | normalized growth (locus YLR320W, strain mms22, stronger effect = lower value): 0.732 (active) | normalized growth (locus YLR342W, strain FKS1, stronger effect = lower value): 0.96 | normalized growth (locus YLR357W, strain rsc2, stronger effect = lower value): 0.992 | normalized growth (locus YLR370C, strain arc18, stronger effect = lower value): 0.929 | normalized growth (locus YLR384C, strain iki3, stronger effect = lower value): 0.995 | normalized growth (locus YML120C, strain ndi1, stronger effect = lower value): 0.833 (active) | normalized growth (locus YMR058W, strain fet3, stronger effect = lower value): 0.908 | normalized growth (locus YMR125W, strain sto1, stronger effect = lower value): 0.933 | normalized growth (locus YMR129W, stronger effect = lower value): 0.98 | normalized growth (locus YMR205C, strain PFK2, stronger effect = lower value): 0.759 (active) | normalized growth (locus YMR231W, strain pep5, stronger effect = lower value): 0.996 | normalized growth (locus YNL071W, strain lat1, stronger effect = lower value): 0.666 (active) | normalized growth (locus YNL209W, strain ssb2, stronger effect = lower value): 0.958 | normalized growth (locus YNL248C, strain rpa49, stronger effect = lower value): 0.935 | normalized growth (locus YNL322C, strain KRE1 (second series), stronger effect = lower value): 0.996 | normalized growth (locus YNR049C, strain mso1, stronger effect = lower value): 0.974 | normalized growth (locus YOR001W, strain rrp6, stronger effect = lower value): 0.87 (active) | normalized growth (locus YOR070C, strain gyp1, stronger effect = lower value): 0.883 (active) | normalized growth (locus YOR080W, strain dia2, stronger effect = lower value): 0.991 | normalized growth (locus YOR083W, strain WHI5, stronger effect = lower value): 0.835 (active) | normalized growth (locus YOR106W, strain vam3, stronger effect = lower value): 0.814 (active) | normalized growth (locus YOR265W, strain rbl2, stronger effect = lower value): 0.969 | normalized growth (locus YOR270C, strain vph1, stronger effect = lower value): 0.653 (active) | normalized growth (locus YOR290C, strain snf2, stronger effect = lower value): 0.767 (active) | normalized growth (locus YPL051W, strain arl3, stronger effect = lower value): 0.768 (active) | normalized growth (locus YPL078C, strain atp4, stronger effect = lower value): 0.828 (active) | normalized growth (locus YPL106C, strain sse1, stronger effect = lower value): 0.881 | normalized growth (locus YPL240C, strain hsp82, stronger effect = lower value): 0.973
